Measurements from PubChem BioAssay (NCATS).
Results filed as inconclusive are left out. Values without a mark were called inactive. Active and inactive are the calls of the source. Calls follow the shape of the dose curve; as a rule, active = well fitted activation curve with a large enough effect; inconclusive = small, poorly fitted or top-dose-only effect; inactive = no such curve, though single readings can be large or run the other way.

Biological target: Cellular tumor antigen p53 (Homo sapiens) (UniProt P04637)
Sequence (P04637 whole entry, looked up): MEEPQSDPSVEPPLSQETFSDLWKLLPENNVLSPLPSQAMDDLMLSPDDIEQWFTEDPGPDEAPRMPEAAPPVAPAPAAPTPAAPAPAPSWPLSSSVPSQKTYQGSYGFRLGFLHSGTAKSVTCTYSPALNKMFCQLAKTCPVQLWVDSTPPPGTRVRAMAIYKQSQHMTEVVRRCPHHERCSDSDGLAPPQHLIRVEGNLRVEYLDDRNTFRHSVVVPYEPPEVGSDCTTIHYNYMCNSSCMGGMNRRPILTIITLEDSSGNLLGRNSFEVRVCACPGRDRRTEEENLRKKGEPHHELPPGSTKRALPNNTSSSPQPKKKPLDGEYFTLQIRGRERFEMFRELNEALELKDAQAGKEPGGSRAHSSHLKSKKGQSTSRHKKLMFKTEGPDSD
Test: Primary qHTS for small molecule compounds that upregulate eGFP-tagged delta133p53alpha (in N-terminal) cells. (AID 2060322); also: nearly all actives have a fitted effect of over 75% in size;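 as to activation: series mostly up to about 56 µM; 0% = DMSO vehicle and 100% = reference activator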
Details: NCI-H358 eGFP-delta133p53alpha fluorescence, 24 h; activation: active compounds read high
Method in brief: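 NCI-H358 cells pre-induced 24 h with 10 ng/ml doxycycline to express N-terminal eGFP-delta133p53alpha, then dosed 24 h at 37C without doxycycline; fixed, Hoechst-stained, GFP intensity by laser scanning cytometry, normalized to DMSO (0%) and 57.5 uM 5-azacytidine (100%).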
Potency is read from the fitted curve at half-maximal effect.

| SMILES | activation [%] | Potency |
| --- | --- | --- |
| CN(C)[C@@H]1C(=O)C(C(=O)NCN2CCCC2)=C(O)[C@@]2(O)C(=O)C3=C(O)c4c(O)cccc4[C@@](C)(O)C3C[C@@H]12 (stereo partly specified) | -13 | – |
| Cc1ccc(N)cc1O | – | 28.2 µM (active) |
| C=CC(=O)Nc1cccc(Nc2nc(NC3CCC(N(C)C)CC3)nc3c2ncn3C(C)C)c1 (stereo unspecified) | – | 4.85 µM (active) |
| CN1Cc2cc(C(=O)N3CCC(C4CCNCC4)CC3)ccc2NC(CC(=O)O)C1=O (stereo unspecified) | -16.7 | – |
| CC(C)=CCC[C@@](C)(O)[C@H]1CC=C(C)CC1 | 18.6 | – |
| O=C1C(Cl)=C(N2CCOCC2)C(=O)N1c1ccc(Cl)c(Cl)c1 | -1 | – |
| NC(=Nc1ccccc1)Nc1ccccc1 | 7.53 | – |
| CC(C(=O)O)c1ccc(C(=O)c2ccccc2)s1 (stereo unspecified) | 0 | – |
| COc1cc(N2CCN(C)CC2)ccc1Nc1nc(N)c(C(=O)c2c(Cl)cccc2Cl)s1 | -2.41 | – |
| O=C(Nc1ncc([N+](=O)[O-])s1)c1cccs1 | 10 | – |
| O=C(CCCCCCSc1ccc2ccccc2c1)NO | 0 | – |
| CNCC[C@@H](Oc1ccccc1C)c1ccccc1 | -17.6 | – |
| O=C(NCCc1c[nH]c2ccccc12)c1cccnc1 | 10.9 | – |
| CC1(C)S[C@@H]2[C@H](NC(=O)[C@H](N)c3ccccc3)C(=O)N2[C@H]1C(=O)O | -15.3 | – |
| c1ccc(CCNc2nc(-c3ccccc3)cs2)cc1 | 20.1 | – |
| CCCCCC(=O)O[C@]1(C(C)=O)CC[C@H]2[C@@H]3CCC4=CC(=O)CC[C@]4(C)[C@H]3CC[C@@]21C | 23.2 | – |
